Data on 14 compounds can be found in PubChem BioAssay (NCATS).

The nature of test [1]: qHTS of pediatric cancer cell lines to identify multiple opportunities for drug repurposing: Primary screen for SJ-GBM2 cells (AID 1347091). Further: potency means the concentration at half of the fitted maximal effect. The procedure, abridged:
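Cell viability, CellTiter-Glo luminescence; 500-1,000 cells/well, 8- or 11-point titration, 48 h compound exposure at 37 degrees C, 5% CO2. Controls: DMSO neutral, bortezomib 2.3 µM final as positive.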
A general note: qHTS replaces the single test concentration by a dilution series.

Test [2] in a line: qHTS of pediatric cancer cell lines to identify multiple opportunities for drug repurposing: Primary screen for SK-N-MC cells (AID 1347093). Further: potency means the concentration at half of the fitted maximal effect. The procedure, abridged:
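Metabolically active cells were quantified by ATP-dependent luminescence (CellTiter-Glo, 15 min at room temperature) following 48 h treatment. Cells had been plated at 500-1,000 per well and settled for 5 h beforehand.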

Test [3] is described as follows: qHTS of pediatric cancer cell lines to identify multiple opportunities for drug repurposing: Primary screen for BT-37 cells (AID 1347094). Further: potency means the concentration at half of the fitted maximal effect. In short, it runs like this: (§1)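 ATP-based luminescence (CellTiter-Glo) quantifies viability after a 48-hour exposure. Compounds are dosed across 8 or 11 final concentrations; DMSO and 2.3 µM bortezomib serve as controls.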
The nature of test [4]: qHTS of pediatric cancer cell lines to identify multiple opportunities for drug repurposing: Primary screen for NB-EBc1 cells (AID 1347095). Further: potency means the concentration at half of the fitted maximal effect. In short, it runs like this: as §1
Test [5] in a line: qHTS of pediatric cancer cell lines to identify multiple opportunities for drug repurposing: Primary screen for U-2 OS cells (AID 1347096). Further: nearly all actives have a fitted effect of over 50% in size. In short, it runs like this:
(§2)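 Cells (500-1,000/well) rested 5 h, then received compounds for 48 h; metabolically active cells were measured by CellTiter-Glo luminescence. Final concentrations spanned up to 46 µM (MIPE, 11-point) or 0.59 nM-46 µM (NPC, 8-point) in primary screens, 11-point in follow-ups.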

A short description of test [6]: qHTS of pediatric cancer cell lines to identify multiple opportunities for drug repurposing: Primary screen for Saos-2 cells (AID 1347097). Further: nearly all actives have a fitted effect of over 40% in size. Further: potency means the concentration at half of the fitted maximal effect. In short, it runs like this:
as §1

The nature of test [7]: qHTS of pediatric cancer cell lines to identify multiple opportunities for drug repurposing: Primary screen for SK-N-SH cells (AID 1347098). Further: nearly all actives have a fitted effect of over 65% in size. Further: potency means the concentration at half of the fitted maximal effect. In short, it runs like this:
as §2

Test [8] can be described thus: qHTS of pediatric cancer cell lines to identify multiple opportunities for drug repurposing: Primary screen for NB1643 cells (AID 1347099). Further: nearly all actives have a fitted effect of over 50% in size. Further: potency means the concentration at half of the fitted maximal effect. The procedure, abridged: as §1
Test [9] in a line: qHTS of pediatric cancer cell lines to identify multiple opportunities for drug repurposing: Primary screen for LAN-5 cells (AID 1347100). Further: potency means the concentration at half of the fitted maximal effect. In short, it runs like this:
as §2

Test [10] can be described thus: qHTS of pediatric cancer cell lines to identify multiple opportunities for drug repurposing: Primary screen for BT-12 cells (AID 1347101). Further: nearly all actives have a fitted effect of over 25% in size. Further: potency means the concentration at half of the fitted maximal effect. The procedure, abridged:
as §2

A short description of test [11]: qHTS of pediatric cancer cell lines to identify multiple opportunities for drug repurposing: Primary screen for Rh18 cells (AID 1347102). Further: nearly all actives have a fitted effect of over 65% in size. The procedure, abridged: as §2
Test [12] in a line: qHTS of pediatric cancer cell lines to identify multiple opportunities for drug repurposing: Primary screen for RD cells (AID 1347104). Further: nearly all actives have a fitted effect of over 55% in size. Further: potency means the concentration at half of the fitted maximal effect. In short, it runs like this:
as §1

A short description of test [13]: qHTS of pediatric cancer cell lines to identify multiple opportunities for drug repurposing: Primary screen for MG 63 (6-TG R) cells (AID 1347105). Further: nearly all actives have a fitted effect of over 50% in size. The procedure, abridged:
as §1

Test [14] can be described thus: qHTS of pediatric cancer cell lines to identify multiple opportunities for drug repurposing: Primary screen for control Hh wild type fibroblast cells (AID 1347106).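 Further: series mostly up to about 46 µM; a drop in luminescence marks cytotoxicity and a rise apparent proliferation; nearly all actives have a fitted effect of over 55% in size.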 In short, it runs like this: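 Cells (500-1,000/well) in growth media were settled 5 h at 37 degrees C, then given compounds for 48 h. Viability was read as CellTiter-Glo luminescence. Primary runs used MIPE at 11 points (0.78 nM-46 µM) and NPC at 8 points (0.59 nM-46 µM); follow-ups used 11 points.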

Test [15] in a line: qHTS of pediatric cancer cell lines to identify multiple opportunities for drug repurposing: Primary screen for Rh30 cells (AID 1347107). Further: series mostly up to about 46 µM; nearly all actives have a fitted effect of over 75% in size. The procedure, abridged:
as §2

Test [16] is described as follows: qHTS of pediatric cancer cell lines to identify multiple opportunities for drug repurposing: Primary screen for Rh41 cells (AID 1347108).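 Further: series mostly up to about 46 µM; luminescence drop marks cytotoxic hits; nearly all actives have a fitted effect of over 70% in size.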 The procedure, abridged:
as §1

Test [17] in a line: qHTS of pediatric cancer cell lines to identify multiple opportunities for drug repurposing: Primary screen for OHS-50 cells (AID 1347103). Further: nearly all actives have a fitted effect of over 40% in size. Further: potency means the concentration at half of the fitted maximal effect. The procedure, abridged:
as §2

Test [18] can be described thus: qHTS of pediatric cancer cell lines to identify multiple opportunities for drug repurposing: Confirmatory screen for NB1643 cells (AID 1347109). Further: nearly all actives have a fitted effect of over 45% in size. Further: potency means the concentration at half of the fitted maximal effect. The procedure, abridged:
as §2

Test [19] in a line: qHTS of pediatric cancer cell lines to identify multiple opportunities for drug repurposing: Confirmatory screen for SK-N-MC cells (AID 1347111).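 Further: potency means the concentration at half of the fitted maximal effect; cells exposed to compound for 48 h before the readout; nearly all actives have a fitted effect of over 70% in size.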 The procedure, abridged: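 Seed 500-1,000 cells/well; rest 5 h at 37 degrees C. Pin-transfer compounds, 11-point titration. Incubate 48 h. Add CellTiter-Glo, 15 min RT, read luminescence.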

“And” between values parts separate entries of the source, which are not always exact repeats. Identical values can stand only once. Records with an inconclusive call do not appear. Values without a mark were called inactive. The source made the active and inactive calls. The call rests on the fitted dose curve; in most records, active means well fitted curve in the direction sought with a large enough effect; inconclusive means small, poorly fitted or top-dose-only effect, or another doubt; inactive means no such curve, though single readings can be large; an effect the other way counts as inactive or inconclusive.

As for `COCCCN1CCC(NC(=O)c2cc(Cl)c(N)c3c2OCC3)CC1`, the Potency entry in test [1], in test [2], in test [3], in [4], in test [5] and in test [6] was “inactive” in each case. Also, the Potency result in [7], in test [8], in [9], in test [10], in [11] and in [12] was “inactive” each time. Also, the Potency entry in [13], in [14], in test [15] and in [16] was “inactive” throughout.
For `CCOc1cc(CC(=O)N[C@@H](CC(C)C)c2ccccc2N2CCCCC2)ccc1C(=O)O`, the Potency entry in [1], in test [3], in test [4], in test [5], in test [6] and in test [7] was “inactive” each time. In addition, the Potency result in test [9], in test [10], in [11], in [17], in test [12] and in [13] was “inactive” throughout. In addition, the Potency entry in test [14], in test [15], in [16] and in [18] was “inactive” each time. Further, in test [2], the Potency is 4.69 µM (active).
With `CC(S)C(=O)NCC(=O)O` (stereo not given), the Potency result in test [1], in test [2], in [3], in test [4], in [5] and in [6] was “inactive” throughout. Besides, the Potency result in test [7], in [9], in [10], in [11], in test [17] and in test [12] was “inactive” in each case. Besides, the Potency entry in test [13], in test [14], in [15], in test [16] and in test [18] was “inactive” throughout.
As for `Oc1ccc(OCc2ccccc2)cc1`, the Potency entry in test [1], in test [2], in test [3], in [4], in test [5] and in test [6] was “inactive” each time. For the same compound, the Potency entry in [7], in [8], in test [9], in test [10], in test [11] and in test [17] was “inactive” each time. The Potency result in [12], in test [13], in [14], in test [15] and in test [16] was “inactive” each time.
Regarding `CC1(C)CCC(C)(C)c2cc(NC(=O)c3ccc(C(=O)O)cc3)ccc21`, the Potency entry in test [1], in test [3], in [5], in [7], in test [9] and in test [10] was “inactive” throughout. For the same compound, the Potency entry in test [11], in [12], in [13], in test [14], in test [15] and in test [16] was “inactive” each time. In test [2], the Potency was 1.87 µM (active).
Take `COc1ccc(C2(C#N)CCC(C(=O)O)CC2)cc1OC1CCCC1` (stereo not given): the Potency result in test [1], in [3], in test [4], in test [5], in [6] and in test [9] was “inactive” throughout. Further, the Potency entry in [10], in test [11], in test [17], in [12], in test [13] and in test [14] was “inactive” each time. The Potency result in [15] and in [16] was “inactive” each time. For the same compound, the Potency was 16.6 µM (active) in test [2] and 11.8 µM (active) in [8].
Consider `CCCCc1ccc2nc(NC(=O)OC)[nH]c2c1`, for which the Potency is 1 nM (active) and 106 nM (active) in test [1]; 5.3 nM (active) and 26.6 nM (active) in test [2]; 43.2 nM (active) and 61.7 nM (active) in test [3]; 1 nM (active) and 106 nM (active) in [4]; 9.3 nM (active) and 29.9 nM (active) in test [6]; 0.0118 µM (active) in [9]. For the same compound, the Potency is 27.3 nM (active) and 61.7 nM (active) in [10]; 15.3 nM (active) and 61.7 nM (active) in test [17]; 0.657 µM (active) in test [18]; 0.329 µM (active) in test [19]. In addition, the Potency result in test [8], in test [11] and in test [15] was “inactive” throughout.
For the compound `O=C(O)c1cn(-c2ccc(F)cc2)c2cc(N3CCNCC3)c(F)cc2c1=O`, the Potency result in test [1], in test [2], in test [3], in test [4], in test [5] and in [6] was “inactive” throughout. In addition, the Potency result in [7], in test [8], in test [9], in test [10], in [11] and in test [17] was “inactive” in each case. Also, the Potency entry in [12], in test [13], in test [14], in test [15] and in [16] was “inactive” throughout.
As to `CC(C)c1ccc2c(c1)c(SC(C)(C)C)c(CC(C)(C)C(=O)O)n2Cc1ccc(Cl)cc1`, the Potency in [1] is 20.9 µM (active); in test [2], 8.33 µM (active); in test [3], 27.3 µM (active); in [6], 29.6 µM (active); in test [8] it was 16.6 µM (active). Besides, the Potency result in test [5] and in [14] was “inactive” throughout.
For `O=C1c2ccccc2-c2n[nH]c3cccc1c23`, the Potency entry in test [1], in [5], in test [13] and in test [14] was “inactive” throughout. Further, the Potency in [2] is 2.64 µM (active); in test [3] it was 3.43 µM (active); in test [4], 1.05 µM (active); in test [7], 5.41 µM (active); in [8] it was 2.96 µM (active); in test [9], 1.66 µM (active). Also, the Potency in test [17] was 21.7 µM (active).
As to `NC(=NCc1ccccc1)NC(=O)c1nc(Cl)c(N)nc1N`, the Potency result in [1], in test [3], in [4], in test [5], in [6] and in [7] was “inactive” throughout. The Potency entry in test [9], in test [10], in test [11], in test [17] and in [14] was “inactive” throughout. Also, the Potency in [2] is 1.18 µM (active); in test [8], 9.35 µM (active); in test [12], 26.4 µM (active).
As for `CC1=C(C)C(=O)C(C(CCCCCC(=O)O)c2ccccc2)=C(C)C1=O` (stereo not given), the Potency entry in [1], in test [2], in test [3], in test [4], in test [5] and in [6] was “inactive” in each case. For the same compound, the Potency result in test [7], in [9], in test [10], in test [11], in test [17] and in test [12] was “inactive” each time. Further, the Potency entry in test [13], in [14], in test [15] and in test [16] was “inactive” in each case.
For `CC(C)Oc1ccc2c(=O)c(-c3ccccc3)coc2c1`, the Potency result in test [1], in test [2], in test [3], in test [4], in test [5] and in test [6] was “inactive” each time. The Potency result in test [7], in test [8], in test [9], in [11], in test [12] and in [13] was “inactive” throughout. Besides, the Potency entry in test [14], in test [15] and in [16] was “inactive” each time.
Regarding `CC1(C)NC(=O)N(c2ccc([N+](=O)[O-])c(C(F)(F)F)c2)C1=O`, the Potency entry in test [1], in test [2], in [3], in test [4], in test [5] and in test [6] was “inactive” throughout. Also, the Potency result in test [7], in [8], in test [9], in test [11], in [17] and in test [12] was “inactive” in each case. The Potency result in [13], in [14], in test [15] and in test [16] was “inactive” in each case.
